A selection: hits, their analogues and other compounds. The true share with any hit is near 11%.
AmpC detergent = AmpC beta-lactamase inhibition with detergent present; P00811; AmpC hydrolysis of nitrocefin, absorbance 480 nm, 0.01% Triton; Potency, µM (doses to about 114 µM), without a hit: at the highest dose activity change, negative = inhibition, usual class: inhibitors; 370,000 compounds, 0.041% hits;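 also: 0% = no-compound wells and -100% = no-enzyme wells; nearly all actives have a fitted effect of over 25% in size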
Target sequence (P00811 whole entry, looked up): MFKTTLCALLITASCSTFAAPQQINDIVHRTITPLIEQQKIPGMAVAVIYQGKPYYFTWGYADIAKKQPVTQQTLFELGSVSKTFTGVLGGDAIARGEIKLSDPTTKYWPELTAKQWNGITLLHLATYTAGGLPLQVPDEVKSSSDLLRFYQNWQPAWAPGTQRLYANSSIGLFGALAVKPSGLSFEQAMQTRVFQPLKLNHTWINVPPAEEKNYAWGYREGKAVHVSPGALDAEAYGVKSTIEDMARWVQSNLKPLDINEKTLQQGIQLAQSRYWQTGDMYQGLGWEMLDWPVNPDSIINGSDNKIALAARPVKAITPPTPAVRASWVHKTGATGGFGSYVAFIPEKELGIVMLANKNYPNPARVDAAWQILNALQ
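AmpC (5.3 nM in the dispensed reagent) in 20 mM phosphate pH 7.0 with 0.01% (detergent screen) or 0.0001% Triton X-100 was preincubated with compounds for 15 min at room temperature. Nitrocefin was then added from an 800 uM solution, and hydrolysis was followed at 480 nm.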
Pf growth 48h = inhibits P. falciparum growth in the first generation, 48 h | P. falciparum luciferase growth in erythrocytes, 48 h | Potency, µM (doses to about 28.7 µM), for inactives: at the top dose activity change, negative = inhibition, most hits filed as inhibitors | 310,000 compounds, 5.9% hits
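Luciferase-expressing P. falciparum in infected erythrocytes (2% hematocrit, 0.1% parasitemia final) in RPMI 1640/0.5% Albumax were exposed to compound for 48 hours at 37 C, 5% CO2; growth read as luminescence.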
HCV inh = inhibitors of hepatitis C virus infection | Huh7.5.1 HCVcc-Cre infection, luciferase reporter, 44 h | Potency, µM (top dose mostly 41.8 µM), for inactives: at the top dose activity change, negative = inhibition, actives largely listed as inhibitors | 340,000 compounds, 3.4% hits | AID 651820
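HCVcc-Cre virus at an moi near 0.5 was added right after compound to cells cultured 4 h from seeding (1,000 cells/well). Luciferase activity was determined 44 h later, 15 min after substrate addition at RT.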
AmpC no deterg = inhibitors of E. coli AmpC beta-lactamase without detergent | P00811 | AmpC nitrocefin hydrolysis, absorbance 480 nm, 0.0001% Triton | Potency, µM (series often up to 57.1 µM), without a hit: at the highest dose activity change, negative = inhibition, hits mostly inhibitors | 330,000 compounds, 0.52% hits | AID 485341;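 also: plate controls were no compound for no effect and no enzyme for full effect; nearly all actives have a fitted effect of over 20% in size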
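AmpC (5.3 nM in the dispensed reagent) in 20 mM phosphate pH 7.0 with 0.01% (detergent screen) or 0.0001% Triton X-100 was preincubated with compounds for 15 min at room temperature. Nitrocefin was then added from an 800 uM solution, and hydrolysis was followed at 480 nm.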
Pf growth 96h = inhibits malaria parasite growth, 96 h. P. falciparum luciferase reporter growth, 96 h. Potency, µM (highest dose often 28.7 µM), without a hit: at the top dose activity change, negative = inhibition, most hits filed as inhibitors. 320,000 compounds, 6.9% hits. AID 504834
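Delayed-death screen, second-generation endpoint: infected erythrocytes, 2% hematocrit, 0.05% parasitemia final; 96 hours at 37 C, 5% CO2; luciferase detection reagent; luminescence decrease equals reduced growth.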
AMA1 RON2 block = inhibitors of Plasmodium falciparum AMA1-RON2 interaction; AlphaScreen AMA1-biotinylated RON2 peptide binding; Potency, µM (highest dose often 58.2 µM), for the others: top-dose activity change, negative = inhibition, most hits filed as inhibitors; 360,000 compounds, 0.2% hits; AID 720542;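 also: 0% = vehicle wells and -100% = peptide control; nearly all actives have a fitted effect of over 45% in size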
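AMA1 (3D7) with his tag at 25 nM final met compounds first, then biotinylated RON2 peptide at 25 nM; detection used donor plus acceptor beads, 10 µg/mL apiece, read by AlphaScreen after 30 min at room temperature.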
Numbers without * were called inactive; ! = repeats disagree; [ ] = another dose, or the depositor's remark. Calls follow the shape of the dose curve; as a rule, active = well fitted curve in the direction sought with a large enough effect; inconclusive = small, poorly fitted or top-dose-only effect, or another doubt; inactive = no such curve, though single readings can be large; an effect the other way counts as inactive or inconclusive. Unless noted, % is scaled to controls: 0 for no effect and ±100 for the full control effect; potency is read from the fitted curve at half-maximal effect.

COc1ccc(-c2nc(CSCC(=O)NCC3CCCO3)c(C)o2)cc1OC (stereo not drawn) was read as AmpC detergent -14.3%, Pf growth 48h 58.2%, HCV inh 4.6%, AmpC no deterg 28.1%, Pf growth 96h 14.7µM* and AMA1 RON2 block -7.7%.
`S=C(NC1CCCCC1)N1CCN(C/C=C/c2ccccc2)CC1` gave AmpC detergent 12.1%, Pf growth 48h inconclusive, HCV inh 8.91µM*, AmpC no deterg 90.5%, Pf growth 96h 10.2% and AMA1 RON2 block -0.9%[11.6 µM].
CCN(CC)CCCCCC(=O)Nc1ccccc1C(=O)Nc1ccccc1 was read as AmpC detergent 2.0%, Pf growth 48h 10.1%, HCV inh 2.5%, AmpC no deterg -33.7%, Pf growth 96h 10.4µM* and AMA1 RON2 block 1.3%.
For C/C(=N\O)c1ccc2c3ccccc3n(C)c2c1 the results were AmpC detergent -6.8%, Pf growth 48h 100.9%, HCV inh inconclusive, AmpC no deterg -22.4%, Pf growth 96h -23.9% and AMA1 RON2 block inconclusive.
CC1CCN(S(=O)(=O)c2ccc3c(c2)oc(=O)n3CC(=O)N2CCCCC2)CC1 was read as AmpC detergent -4.2%.
Screening CCCCN(C)C(=O)C1CCC(CNS(=O)(=O)c2ccc(Cl)cc2)CC1 (stereo not drawn) returned AmpC detergent 12.3%.
`O=c1c(Cl)c(NCc2ccc(F)cc2)cnn1C12CC3CC(CC(C3)C1)C2` gave AmpC detergent 4.2%, Pf growth 48h 13.1µM*, HCV inh -23.4%, AmpC no deterg -4.8%, Pf growth 96h 28.2% and AMA1 RON2 block 12.5%.
Screening CN1Cc2cc(C(=O)c3cc(Cl)cc(CSc4ncccn4)c3O)cnc2NC1=O returned AmpC detergent inconclusive, Pf growth 48h -17.3%, AmpC no deterg -0.7% and Pf growth 96h 9.28µM*.
For Cc1cccc(-c2ocnc2C(=O)Nc2ccccc2NC(=O)c2ccccn2)c1 the results were AmpC detergent -8.8%, Pf growth 48h inconclusive, HCV inh inconclusive, AmpC no deterg 1.2%, Pf growth 96h inconclusive and AMA1 RON2 block 88.2%.
`CCOC(=O)Cc1csc(NC(=O)c2ccc(S(=O)(=O)N3CCCCC3)cc2)n1` gave AmpC detergent 8.2%, Pf growth 48h 32.4%, HCV inh -15.7%, AmpC no deterg -7.9%, Pf growth 96h 5.86µM* and AMA1 RON2 block 0.6%.
COc1cc(Nc2nc3c(S(=O)(=O)c4cccc(Cl)c4)nnn3c3ccsc23)cc(OC)c1 was read as AmpC detergent 2.8%.
c1ccc2c(c1)NC1(CCCCC1)n1c-2nc2ccccc21 was read as AmpC detergent inconclusive, HCV inh -4.3%, AmpC no deterg -29.0%, Pf growth 96h 2.1% and AMA1 RON2 block 39.7%.
For CCOc1cc(-c2ccc(OC(=O)c3ccc(OC)cc3)c(OC)c2)cc(=O)c2c(C)oc(C)c12 the results were AmpC detergent -5.7%.
`COc1ccc(OC)c(NC(=O)Cn2cnc3ccc(S(=O)(=O)N4CCC(C)CC4)cc3c2=O)c1` gave AmpC detergent -1.7%.
Screening COc1ccc(OC)c(NC(=O)c2cnc(N3CCCCC3)c3ccccc23)c1 returned AmpC detergent 2.3%.
Screening CN(C)CCN1C(=O)C(O)=C(C(=O)c2cc3ccccc3o2)C1c1ccc(N(C)C)cc1 (stereo not drawn) returned AmpC detergent -8.5%, Pf growth 48h 54.2%, HCV inh 2.5%, AmpC no deterg -1.4%, Pf growth 96h 9.28µM* and AMA1 RON2 block -2.4%.
For CC(C)(C)C1CCc2nc(NC(=O)c3cccc(Cl)c3)sc2C1 (stereo not drawn) the results were AmpC detergent 2.6%.
For CCCCCCCCSC1=CC(=O)C(OC)=C(OC)C1=O the results were AMA1 RON2 block 7.94µM*.
`O=c1oc2ccc(Cl)cc2nc1/C=C(\O)c1ccco1` gave AmpC detergent 2.1%, Pf growth 48h inconclusive, HCV inh -22.0%, AmpC no deterg -32.3%, Pf growth 96h 14.7µM* and AMA1 RON2 block 54.3%.
For COc1ccc(N2CC(NC(=O)c3ccc(OC(C)C)cc3)CC2=O)cc1 (stereo not drawn) the results were AmpC detergent 4.1%.
COc1ccc(NC(=O)C2CCN(c3cc(C)nc4c(-c5ccc(Cl)cc5)c(C)nn34)CC2)cc1 was read as AmpC detergent 0.6%.
For COc1cc2c(cc1NC(=O)CSc1nnc(Cc3cccs3)n1C)oc1ccccc12 the results were AmpC detergent 1.4%, Pf growth 48h -9.4%, HCV inh 10µM*, AmpC no deterg 82.1%, Pf growth 96h 18.9% and AMA1 RON2 block -12.0%.
`COc1ccc(NC(=O)CCOc2ccccc2C)cc1S(=O)(=O)N1CCCCC1` gave AmpC detergent 0.0%, Pf growth 48h 11.7µM*, HCV inh 11.2µM*, AmpC no deterg -11.0%, Pf growth 96h inconclusive and AMA1 RON2 block 5.1%.
